Source: PubChem BioAssay (NCATS)
Inconclusive results are not listed. Entries that show only a call come without a potency. Calls of active or inactive are those of the source. Calls follow the shape of the dose curve; as a rule, active = well fitted inhibition curve with a large enough effect; inconclusive = small, poorly fitted or top-dose-only effect; inactive = flat fitted curve, though single readings scatter. Numbered stars: 1 amine (or outer) side, 2 acyl side, 3 side chain; on linkers, the order of the positions; unused ones are H or OH. Bridge positions count the residues as written; N and C are the ends. Square brackets hold non-standard residues; d marks the D form. Peptide text beside a SMILES is read from it. I, II: the chains in the order shown. Actinocin(9to1) = Cc1c2oc3c(C)ccc(C(=O)[*:1])c3nc-2c(C(=O)[*:2])c(N)c1=O; NMeV = CN[C@H](C(=O)O)C(C)C; Sar = CNCC(=O)O

test system: CP203; assay: qHTS profiling for inhibitors of Plasmodium falciparum proliferation (AID 504749); also: nearly all actives have a fitted effect of over 60% in size; settings: P. falciparum in erythrocytes, SYBR Green DNA, 72 h; series mostly up to 28.7 µM
Description: NIH National Institute of Allergy and Infectious Diseases [NIAID] NIH Chemical Genomics Center [NCGC] MLPCN Grant: None Assay Provider: Xinzhuan Su, NIAID NCGC Assay Overview: Plasmodium falciparum is a virulent malarial parasite that kills 1-2 million people worldwide each year. Transmitted by mosquitoes, the sporozoite form of the parasite enters the blood stream to infect hepatocytes, where they become merozoites that infect red blood cells (erythrocytes). Within erythrocytes, merozoites begin a […] cycle of growth and division, after which the parasite is released to infect new red blood cells. Gametocytes, which form within erythrocytes as well, circulate in the bloodstream and are ingested by the mosquito, thereby completing the life cycle. To profile malarial isolates for differential chemical responses and to identify inhibitors of malarial growth, an assay that measures P. falciparum growth and replication within erythrocytes was employed. This assay uses a DNA binding fluorescent dye (SYBR Green) to detect parasite DNA following cell lysis. Because mature erythrocytes lack DNA, only Plasmodium-derived DNA is detected.
NCGC Assay Protocol Summary: The SYBR Green viability assay was adapted from a method described previously (Plouffe et al., 2008). For screening 3 ul culture medium was dispensed into 1536 well black clear bottom plates (Aurora Biotechnologies) using a Multidrop Combi (Thermo Fisher Scientific Inc.), 23 nL compounds in DMSO were added by a pin tool (Kalypsys), and 5 ul of erythrocytes infected with P. falciparum (0.3% parasitemia, 2.5% hematocrit final concentration) were added. The plates were incubated at 37 C in a humidified incubator in 5% CO2 for 72 h, and 2 ul lysis buffer (20 mM Tris HCl, 10 mM EDTA, 0.16% saponin, 1.6% triton X, 10X SYBR Green I supplied as 10,000X […] by Invitrogen) was added to each well. The plates were mixed for 25 sec with gentle shaking and incubated overnight at room temperature in the dark. The following morning, fluorescence intensity at 485(14) nm excitation and 535(25) nm emission wavelengths was measured on an EnVision (Perkin Elmer) plate reader. Plate reads were normalized relative to the control inhibitor (0.29 uM artemisinin) and vehicle (DMSO) wells present on each plate and then corrected by an algorithm using vehicle-only control plates at the beginning and end of the compound plate stack.
Potency is read from the fitted curve at half-maximal effect.

SMILES | Potency
C1CCc2nnnn2CC1 | inactive
OC(CCN1CCCCC1)(c1ccccc1)c1ccccc1 | 16.9 µM (active)
CC(C)NC[C@@H](O)COc1cccc2ccccc12 | 10.7 µM (active)
Oc1ccc(O)cc1 | 15.1 µM (active)
COc1ccc(CN2CCN(C(c3ccc(F)cc3)c3ccc(F)cc3)CC2)c(OC)c1OC | 13.5 µM (active)
C[C@H]1C[C@H]2[C@@H]3CCC4=CC(=O)C=C[C@]4(C)[C@@]3(Cl)[C@@H](O)C[C@]2(C)[C@@]1(O)C(=O)CO | inactive
Nc1ccc(/C=C/c2ccc(N)cc2S(=O)(=O)O)c(S(=O)(=O)O)c1 | inactive
CCC(=O)c1c(O)cc(O)cc1O | inactive
OCc1ccccc1O | inactive
COC(=O)[C@@H]1CC2=CC(=O)CC[C@]2(C)[C@@]23O[C@@H]2C[C@@]2(C)[C@@H](CC[C@@]24CCC(=O)O4)[C@H]13 | inactive
Oc1ccc(Cl)c2cccnc12 | inactive
CCCCCCCCCCCCCCCC[N+](C)(C)CCN(Cc1ccc(OC)cc1)c1ncccn1 | inactive
O=C(O)CNC(=O)c1ccccc1 | inactive
O=C(Nc1ccc(Oc2ccc(Cl)cc2)c(Cl)c1)c1cc(I)cc(I)c1O | inactive
O=C(Nc1ccc(Cl)c(Cl)c1)C1CC1 | inactive
COCc1c(C(C)C)nc(C(C)C)c(/C=C/[C@@H](O)C[C@@H](O)CC(=O)O)c1-c1ccc(F)cc1 | inactive
NCCC(O)(P(=O)(O)O)P(=O)(O)O | inactive
CC(=O)OCC(=O)[C@@]1(OC(C)=O)[C@@H](C)C[C@H]2[C@@H]3C[C@H](F)C4=CC(=O)C=C[C@]4(C)[C@@]3(F)[C@@H](O)C[C@@]21C | inactive
CC(=O)N/N=C/c1ccc([N+](=O)[O-])o1 | inactive
CCCCCCCCCCCCCCNCCO | inactive

SMILES | Potency
C[C@@H]1C(=O)NC2=Nc3cccc(Cl)c3CN21 | inactive
Oc1c(Cl)cc(Cl)cc1Sc1cc(Cl)cc(Cl)c1O | inactive
C[C@H](O)C(=O)Nc1c(I)c(C(=O)NC(CO)CO)c(I)c(C(=O)NC(CO)CO)c1I | inactive
COc1cc2c(cc1OC)C(=O)C(CC1CCN(Cc3ccccc3)CC1)C2 (stereo not given) | inactive
C[C@]12CC[C@@H]3c4ccc(O)cc4CC[C@H]3[C@@H]1CC[C@@H]2O | inactive
C[C@H]1[C@H](NC(=O)/C(=N/OC(C)(C)C(=O)O)c2csc(N)n2)C(=O)N1S(=O)(=O)O (stereo in doubt) | inactive
O=C1c2ccccc2C(=O)C1c1ccccc1 | inactive
CCN1CCC[C@H]1CNC(=O)c1c(OC)ccc(Br)c1OC | inactive
CC(C)COC(=O)OCN1C(=O)CN(CCN2CC(=O)N(COC(=O)OCC(C)C)C(=O)C2)CC1=O | inactive
Cc1c(C(N)=O)cc([N+](=O)[O-])cc1[N+](=O)[O-] | inactive
CCCCCC=CCC=CCCCCCCCC(=O)OCC | inactive
Cc1c2oc3c(C)ccc(C(=O)N[C@@H]4C(=O)N[C@H](C(C)C)C(=O)N5CCC[C@H]5C(=O)N(C)CC(=O)N(C)[C@@H](C(C)C)C(=O)O[C@@H]4C)c3nc-2c(C(=O)N[C@@H]2C(=O)N[C@H](C(C)C)C(=O)N3CCC[C@H]3C(=O)N(C)CC(=O)N(C)[C@@H](C(C)C)C(=O)O[C@@H]2C)c(N)c1=O (I: T[dV]P[Sar][NMeV] / II: T[dV]P[Sar][NMeV]; ester I:1-I:C, II:1-II:C; linker I:N-II:N via Actinocin(9to1)) | 0.006 µM (active)
CC(O)(P(=O)(O)O)P(=O)(O)O | inactive
CCCCCCCCCCCCCCCC[N+](C)(C)CC | 10.7 µM (active)
CN1CCC[C@@H]1c1cccnc1 | inactive
COc1cc(OC)cc(OC)c1 | inactive
CN(C)/N=N/c1nc[nH]c1C(N)=O | inactive
CC(C)(C(=O)c1cccnc1)c1cccnc1 | inactive
CCCCC1=NC2(CCCC2)C(=O)N1Cc1ccc(-c2ccccc2-c2nn[nH]n2)cc1 | inactive
Nc1cc(Cl)c(NC2=NCCN2)c(Cl)c1 | inactive
